Rows were chosen to be rich in hits. Some 4% of all compounds tested hit in one or more screens of this group.
TROY NFkB inh = inhibitors of TROY-driven NF-kB signaling, primary screen, Q293 LMP1-TROYcd cells, NF-kB luciferase, uHTS; Q293 LMP1-TROYcd NF-kB luciferase reporter, 4 h; inhibition, % at 10 µM; actives 0.98% (n = 360,000); AID 1347056, 2019;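 active means compounds whose plate-normalised and pattern-corrected inhibition of the luciferase reporter signal at the single screening dose is 50% or more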
HIF-2a inh = HIF-2a reporter inhibitors, primary screen, luminescence, 786-0 RCC cells | 786-0 RCC cells HIF-2a reporter, luciferase luminescence, overnight | inhibition, % at 18.8 µM | actives 0.72% (n = 360,000);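 active means inhibition of the luminescence signal of 40% or more relative to plate controls, in a single-dose primary screen at 18.75 µM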
TRPM1 prom inh = inhibitors of MITF-dependent TRPM1 promoter reporter, primary screen, cell-based, SK-MEL-5, single point, luciferase | SK-MEL-5 TRPM1 promoter luciferase, 24 h | inhibition, % at 12.5 µM | actives 0.83% (n = 330,000);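 active means mean inhibition across replicates of 60% or more, whatever share of single replicates reaches that level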
EBV LMP1 NFkB = EBV LMP1-driven NF-kappaB luciferase reporter inhibitors, primary screen, cell-based, luminescence, single point; actives 0.69% (n = 350,000); AID 504558, 2011; inhibition, % at 12.5 µM; LMP1-induced NF-kappaB luciferase reporter cells; in the data active means inhibition above about 41%;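 further: 0% = neutral control wells and 100% = reference inhibitor control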
TWEAK-Fn14 inh = inhibitors of TWEAK-Fn14 signaling, primary screen, luciferase reporter cells, uHTS. TWEAK-stimulated Fn14 reporter cells, luciferase luminescence, 8 h. inhibition, % at 10 µM. actives 2% (n = 360,000). AID 1159606, 2016; in the data active means inhibition above about 50%
Peg3 promoter = Peg3 promoter-driven luciferase inhibitors, primary screen, cell-based, HeLa, luciferase luminescence; HeLa PEG-Prom luciferase reporter, overnight; inhibition, % at 20 µM; actives 1.7% (n = 360,000); AID 588405, 2011;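 active means inhibition of at least 50% at 20 µM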
Active calls of the source: *; . = no result shown.

SMILES | TROY NFkB inh | HIF-2a inh | TRPM1 prom inh | EBV LMP1 NFkB | TWEAK-Fn14 inh | Peg3 promoter
CCN(CC)c1ccc(NC2=C(Cl)C(=O)c3ccccc3C2=O)cc1 | -6 | 96* | 92* | 80* | 57* | 103*
COc1ccc2c(c1)CCc1cc(C(=O)N3CCN(c4ccc(N5CCOCC5)nn4)CC3)sc1-2 | 56* | -30 | . | 14 | 45 | 28
CC(C)[C@H](NC(=O)[C@H]1N2C(=O)c3ccccc3C2SC1(C)C)C(=O)NCc1ccco1 (stereo not given in full) | -1 | 1 | 15 | 4 | -6 | 3
COc1ccc(C(CNC(=O)C(C)c2ccc3cc(OC)ccc3c2)N(C)C)cc1 (stereo not given) | 8 | -23 | -15 | 1 | 63* | -30
c1ccc(Cn2ncc3c(N4CCN(c5ccccc5)CC4)ncnc32)cc1 | 72* | -19 | . | . | 64* | 35
Cc1ccccc1CN(c1ccc(C(=O)NCc2cccnc2)cc1)S(C)(=O)=O | -3 | 12 | 4 | 52* | 6 | 11
Cc1ccc(O)c(-c2[nH]ncc2C(=O)c2ccc(Br)cc2)c1 | 65* | 18 | -7 | 1 | 16 | 20
CCC(=O)N(C1=C(NC(C)C)C(=O)c2ccccc2C1=O)C(C)C | 9 | 11 | 27 | -2 | 6 | 19
CC(NC(=O)C(=O)NCCN1CCN(C(=O)c2ccccc2Br)CC1)c1ccccc1 (stereo not given) | -8 | 7 | 4 | 3 | 5 | 11
Cc1cc(OCC(=O)OCC(=O)N(C)C2CCS(=O)(=O)C2)ccc1Cl (stereo not given) | -4 | 2 | -5 | -9 | -5 | 5
Cc1ccc(NS(=O)(=O)c2c(C)[nH]c(C)c2C(=O)N2CCCCC2)cc1Cl | -14 | 8 | 11 | 1 | 30 | 5
c1ccc(CN2CCC(Nc3nc(-c4ccccc4)nc4ccccc34)CC2)cc1 | -32 | 5 | 5 | -48 | 24 | 75*
O=C(CSc1nnc(Cn2nnc3ccccc32)o1)N(Cc1ccc(F)cc1)c1ccccc1 | 43 | 14 | 39 | -1 | 56* | 22
COc1ccc2cc(C(=O)C3CCCN(C(=O)/C=C/c4ccccn4)C3)ccc2c1 (stereo not given) | -15 | -14 | 1 | -1 | 5 | 3
COc1ccc(S(=O)(=O)N2CCN(CC(=O)Nc3cccc(OC)c3)CC2)cc1 | 7 | 2 | 1 | 56* | -13 | -3
Cc1ccc(NC(=O)c2cc(=O)c3ccccc3o2)cc1S(=O)(=O)N1CCOCC1 | 7 | -2 | 5 | -2 | 15 | 27
CN=c1scc(-c2cccs2)n1/N=C/c1ccc(O)c(O)c1O | 89* | -91 | 4 | 17 | 87* | -136
Cc1ncc(CO)c2c1Oc1nc(-c3ccccc3)nc(SCC(=O)N3CCOCC3)c1C2 | 13 | 10 | 6 | -10 | -17 | 80*
O=C1/C(=C/c2ccncc2)CCC/C1=C\c1ccncc1 | 82* | 93* | 96* | 85* | 103* | 101*
COc1cc2c(c(OC)c1OC)-c1ccc(OC)c(=O)cc1C(N)CC2 (stereo not given) | 19 | 22 | 39 | -2 | 64* | -28
Cc1sc2ncn(CC(=O)N3CCC(C(N)=O)CC3)c(=O)c2c1S(=O)(=O)N1CCOCC1 | -18 | 8 | -2 | 46* | 4 | 11
OCCC1CN(Cc2cc(F)ccc2-n2cccn2)CCN1C1CCCC1 (stereo not given) | 8 | 0 | 14 | 4 | 91* | 3
Cc1nc2ccc3nc(NC(=O)C4COc5ccccc5O4)sc3c2s1 (stereo not given) | 1 | -116 | . | -1 | 23 | -63
CCCC(CCC(=O)NC1CCCCC1)C(=O)O (stereo not given) | -5 | 21 | 1 | 0 | 0 | 7
COc1ccc(-c2cc(=O)oc3c(C)c(O)c(CN(C)C)cc23)cc1 | 60* | 19 | 1 | 3 | 23 | 21
SMILES | TROY NFkB inh | HIF-2a inh | TRPM1 prom inh | EBV LMP1 NFkB | TWEAK-Fn14 inh | Peg3 promoter
CSCC[C@H](NC(=O)OC(C)(C)C)C(=O)N/N=C/c1cccc2nccnc12 | 17 | 22 | 7 | -1 | 93* | -2
O=C(NCCN1CCOCC1)C1CC(=O)N(c2ccc(Cl)cc2)C1 (stereo not given) | 5 | 12 | 1 | 4 | 0 | 9
Cc1cccc(-c2nc3c(c(SCC(=O)N4CCOCC4)n2)Cc2c(CO)cnc(C)c2O3)c1 | 21 | 15 | -5 | 6 | -2 | 68*
O=C(CNC(=O)c1cccs1)c1ccc(Br)cc1 | -7 | -215 | -116 | -22 | 55* | -357
COc1ccc2oc(C(=O)OCC(=O)N(C)CC(=O)Nc3ccc(F)cc3)c(C)c2c1 | 0 | -29 | -2 | 4 | -3 | -25
COc1cccc(-c2oc3c(c2-c2ccc(Br)nc2)C(O)CCC3)c1 (stereo not given) | -22 | -27 | . | . | -10 | .
CN(C)CCCNc1cc(-c2ccccc2)nc2cc(-c3cccc(F)c3)nn12 | -100 | -47 | 63* | -19 | -57 | 101*
CCN(CC)CCC(c1ccc(N(C)C)cc1)c1c(OC)cc(OC)c2ccc(=O)oc12 (stereo not given) | -8 | -3 | 8 | -5 | -23 | 13
Cc1ccc(C(=O)SC2=NCCS2)cc1 | 49 | 1 | 17 | 4 | 60* | 1
O=C(CSc1ncnc2c1oc1ccccc12)Nc1ccccc1C(F)(F)F | 82* | 8 | -1 | 0 | 91* | 23
COc1cc(NC(=O)Cn2cnc3c(OCc4ccccc4)ncnc32)cc(OC)c1OC | -18 | -9 | 2 | 9 | 2 | -4
O=c1c2cccc3c2c(nn1CN1CCOCC1)-c1ccccc1-3 | 18 | -8 | 26 | 10 | -43 | 15
CCN1CCN(C(c2ccccc2)c2sc3nc(C)nn3c2O)CC1 (stereo not given) | 6 | 5 | . | -7 | 5 | -6
COc1ccc(NC(=O)C2CCN(S(=O)(=O)c3c(C)nn(C)c3C)CC2)cc1 | 5 | 14 | -5 | 1 | -6 | 3
CC(C)(C)OC(=O)NCCCCCNC(=O)c1nc[nH]c1C(=O)NCc1ccc(CNC(=O)OC(C)(C)C)cc1 | 64* | 14 | 36 | 8 | 96* | 80*
CCOC(=O)CSc1ccc(C(=O)NCCN2CCOCC2)cc1[N+](=O)[O-] | -7 | 10 | -1 | -2 | 12 | 4
Cc1ncc(CO)c2c1Oc1nc(-c3ccccc3)nc(SCC(=O)N3CCCCC3)c1C2 | 22 | 13 | 5 | -3 | 27 | 64*
Cc1ccnc(Nc2nc(-c3ccc(F)cc3)cs2)c1 | 59* | -240 | -32 | -44 | -20 | -147
N=c1c2c(n(Cc3cccc(Cl)c3)c3c1CCC3)CCCC2 | 23 | -5 | 50 | 12 | 36 | 54*
CCOC(=O)CC(NC(=O)Cn1nnc(-c2ccccc2F)n1)c1ccccc1Cl (stereo not given) | 18 | 23 | 16 | -3 | 4 | 18
CCN(CC(O)CON=C1c2ccccc2-c2ccccc21)S(=O)(=O)c1ccc(Cl)cc1 (stereo not given) | 13 | -16 | -8 | -5 | 63* | 30
O=[N+]([O-])c1cccc(/C=N/Nc2nc(NCc3ccccc3)nc(N3CCOCC3)n2)c1O | -10 | 21 | 52 | 4 | 3 | 43
N#Cc1cc2c(nc1SCC(=O)N1CCCCC1)CCCC2 | 2 | -45 | -5 | -6 | -7 | -23
